In PubChem BioAssay (NCI):
This is part of a sample that, as a whole, favours compounds with a hit. Of some 83,000 tested, about 20% had one in any assay.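 How to read the values: 0–100, growth inhibition (40 = 60% inhibited); 0, no net growth; -100 to 0, cell death (-40 = 40% of starting cells died; -100 = all dead).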 Values without a mark were called inactive. Active and inactive are the calls of the source. Rule for the calls: active = growth percent below 10; inactive = the rest.

Experiments:
Assay in all cases: NCI-60 one-dose screen, 48 h (100 = growth as untreated, 0 = no growth, -100 = all killed)
Details in all cases: 10 µM unless noted
[1] = tested on: SR leukemia
[2] = tested on: RPMI-8226 leukemia
[3] = tested on: OVCAR-8 ovarian
[4] = tested on: OVCAR-5 ovarian
[5] = tested on: OVCAR-4 ovarian
[6] = tested on: SK-OV-3 ovarian
[7] = tested on: IGROV1 ovarian
[8] = tested on: OVCAR-3 ovarian
[9] = tested on: HS 578T breast
[10] = tested on: NCI/ADR-RES ovarian
[11] = tested on: T-47D breast
[12] = tested on: BT-549 breast
[13] = tested on: MDA-MB-435 melanoma
[14] = tested on: SW-620 colon
[15] = tested on: MCF7 breast
[16] = tested on: HCT-116 colon
[17] = tested on: HCC-2998 colon
[18] = tested on: KM12 colon

| SMILES | growth [1] | growth [2] | growth [3] | growth [4] | growth [5] | growth [6] | growth [7] | growth [8] | growth [9] | growth [10] | growth [11] | growth [12] | growth [13] | growth [14] | growth [15] | growth [16] | growth [17] | growth [18] |
| --- | --- | --- | --- | --- | --- | --- | --- | --- | --- | --- | --- | --- | --- | --- | --- | --- | --- | --- |
| Cn1ccnc1C(=O)/C=C/c1ccc(CNC(=O)c2ccc(F)cc2)cc1 | 8.69% (active) | 13% | 47.1% | 17.4% | 42% | 77.8% | 23.1% | 15.1% | 40.4% | 18.9% | 33.4% | 43.2% | 44.1% | 9.37% (active) | 11.6% | 13.2% | 35.9% | 22.1% |
| NC(=O)c1c(NC(=O)c2ccccc2C(F)(F)F)sc2c1CCC(=O)C2 | 27.2% | -1.93% (active) | 17.3% | 27% | 9.19% (active) | 105% | 31.2% | 12.3% | 32.5% | 14.9% | 14.1% | 14.7% | 14.7% | 19% | 5.93% (active) | 9.24% (active) | 33.3% | 9.45% (active) |
| COc1ccccc1C(=O)Nc1cccc2c1C(=O)C(=O)C=C2 | 58.2% | 88.3% | 102% | 114% | 74.8% | 114% | 79.2% | 13.1% | 102% | 113% | 98.8% | 96.3% | 96.8% | 94.2% | 81% | 99% | 122% | 99.3% |
| C=C1CC[C@@H]2[C@](C)(CO)[C@H](O)CC[C@@]2(C)[C@@H]1C/C(O)=C1\CCOC1=O | 83.6% | 83.8% | 98.5% | 120% | 94.7% | 113% | 107% | 93.2% | 92.3% | 98% | 96.6% | 109% | 94.6% | 94.9% | 77% | 95.4% | 104% | 111% |
| O=[N+]([O-])c1cc(/C=N/Nc2nc(N/N=C/c3ccc(Cl)c([N+](=O)[O-])c3)nc(N3CCCCC3)n2)ccc1Cl | 63.2% | -18.3% (active) | 31% | 108% | 86.9% | 98.8% | 52.7% | -7.45% (active) | 53.8% | 30.2% | 48.2% | 97.9% | 92.3% | 63.7% | 0.909% (active) | 22% | 67.4% | 5.45% (active) |
| CCCCCc1ccc(S(=O)(=O)Nc2cccc(-c3csc(NC(=O)CNCCN(C)C)n3)c2)cc1 | 22.2% | 30.3% | 95.7% | 110% | 70% | 109% | 87.9% | 87.7% | 90.9% | 73.1% | 68.3% | 104% | 90.1% | 87.3% | 41.3% | 55.4% | 16.2% | 90.2% |
| NS(=O)(=O)c1ccc(Nc2nc(N/N=C/c3ccc(Cl)cc3)nc(Nc3ccccc3)n2)cc1 | 19% | 54.7% | 67.9% | 83.4% | 83.6% | 104% | 66.8% | 70.4% | 64.7% | 97.5% | 44.8% | 74.9% | 57.7% | 101% | 38.7% | 44.3% | 76.4% |  |
| NC(N)=Nc1ccc(Oc2cccc(NC(N)=Nc3ccc(I)cc3F)c2)cn1 | 7.24% (active) | 34.1% | 77.6% | 49% | 66.6% | 67.2% | 39.7% | 41.7% | 53.3% | 95.2% | 26.1% | 89.5% | 68.3% | 76.3% | 7.64% (active) | 58.2% | 70.9% | 47.7% |
| CCCCCCCn1cc2c(NCCc3ccccc3)ncnc2n1 | 85.4% | 92.4% | 99.9% | 108% | 101% | 113% | 97.5% | 121% | 88.5% | 98.7% | 94.5% | 100% | 96.6% | 92.8% | 86.9% | 96.6% | 116% | 97% |
| CC1=CC(=O)C2=C(C)CC(OC(=O)CCc3ccccc3)[C@@H]3[C@H](OC(=O)[C@@H]3C)[C@@H]12 (stereo partly specified) | 86.8% | 74.7% | 96.8% | 95.9% | 91.6% | 91.6% | 82.7% | 98.6% | 104% | 98.2% | 96.5% | 98.9% | 93.3% | 96.7% | 83.9% | 69.2% | 102% |  |
| ClC(Cl)c1nc(-c2ccco2)n2nc(-c3ccccc3)cc2n1 | 87.3% | -25.5% (active) | 31.7% | 2.76% (active) | 36.6% | 51% | 76.9% | -29.9% (active) | -2.15% (active) | 4.02% (active) | 32.8% | 87.7% | 24.9% | 8.35% (active) | 1.38% (active) | 2.94% (active) | -53.5% (active) |  |
| Cc1nn(-c2ccccc2)c2ncnc(N/N=C/c3ccccc3O)c12 | 11.5% | 20.4% | 12.2% | 35.9% | 28.6% | 10.4% | 3.8% (active) | 29.4% | 35.6% | 3.15% (active) | 15.6% | 25.6% | 16.3% | 26.2% | 9.62% (active) | 20.9% | 52% |  |
| NS(=O)(=O)c1ccc(-n2cc(CN3CCNCC3)nn2)cc1 | 100% | 110% | 110% | 106% | 105% | 110% | 112% | 111% | 111% | 111% | 107% | 110% | 106% | 109% | 98.9% | 107% | 101% | 105% |
| COc1cc2nc(Cl)nc(Nc3cccc(C4=Nc5c(N)nc(N)nc5NC(c5ccccc5)C4)c3)c2cc1OC (stereo unspecified) | -1.18% (active) | 49% | 67.2% | 110% | 96.7% | 121% | 86.7% | 77.7% | 96.4% | 94.1% | 67.5% | 81.6% | 101% | 85.4% | 70.5% | 74.6% | 94.3% | 78.3% |
| Nc1ccccc1NC(=O)c1ccc(NC(=O)C/C=C/c2cccnc2)cn1 | 28.2% | -12% (active) | 21.5% | 26% | 32.9% | 29.4% | 16.7% | 22.7% | 24.6% | 19% | 8.26% (active) | 3.27% (active) | 19% | 14.5% | 5.84% (active) | 4.69% (active) | 9.51% (active) | 26.2% |
| Nc1cc(F)ccc1NC(=O)c1ccc(NC(=O)C/C=C/c2cccnc2)cc1 | 29.3% | 6.2% (active) | 29.9% | 37.2% | 48% | 54.5% | 27.9% | 45.1% | 49% | 51% | 22.7% | 26.1% | 28% | 17.6% | 33% | 9.59% (active) | 52.8% |  |
| COc1ccc(/C=C(\C#N)C(=O)N2c3ccccc3Sc3ccc(SC)cc32)cc1F | 121% | 95.6% | 91.4% | 86.5% | 75.4% | 100% | 91.1% | 93.4% | 85% | 92.7% | 70.9% | 104% | 97.9% | 95.2% | 95.9% | 91.2% | 90.5% | 95.3% |
